# ChEMBL document CHEMBL1961873, “Compounds: GSK PKIS; Assays: Nanosyn kinase panel” (2012)
# Legend:
# [1] = biological target: Sphingosine kinase 1 (Homo sapiens) (UniProt Q9NYA1); conditions: at 1 µM;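 further: mean SPHK1 inhibition value reported from the GSK PKIS kinase panel screen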
# [2] = biological target: T1, Sphingosine kinase 2 (Homo sapiens) (UniProt Q9NRA0); conditions: at 0.1 µM
# T1 sequence (whole entry): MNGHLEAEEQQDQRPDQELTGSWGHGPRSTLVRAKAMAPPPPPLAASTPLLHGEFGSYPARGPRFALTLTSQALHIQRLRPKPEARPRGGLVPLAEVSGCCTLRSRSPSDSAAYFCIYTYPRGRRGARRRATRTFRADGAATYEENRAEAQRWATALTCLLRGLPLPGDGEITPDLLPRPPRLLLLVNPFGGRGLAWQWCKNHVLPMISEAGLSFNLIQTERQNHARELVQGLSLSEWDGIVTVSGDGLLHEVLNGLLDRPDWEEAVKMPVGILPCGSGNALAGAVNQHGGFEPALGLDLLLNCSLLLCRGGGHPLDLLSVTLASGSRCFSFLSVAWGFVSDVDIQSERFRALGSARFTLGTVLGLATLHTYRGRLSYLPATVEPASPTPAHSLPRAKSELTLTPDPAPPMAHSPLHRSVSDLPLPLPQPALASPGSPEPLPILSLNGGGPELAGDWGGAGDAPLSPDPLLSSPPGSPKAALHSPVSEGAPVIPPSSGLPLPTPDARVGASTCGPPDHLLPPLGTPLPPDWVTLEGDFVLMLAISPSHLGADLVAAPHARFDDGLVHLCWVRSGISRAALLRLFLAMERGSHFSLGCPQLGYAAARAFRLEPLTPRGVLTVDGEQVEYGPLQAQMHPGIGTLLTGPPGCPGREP
# [3] = biological target: T1, Sphingosine kinase 2 (Homo sapiens); conditions: at 1 µM
# [4] = biological target: Casein kinase II subunit alpha (Homo sapiens) (UniProt P68400); conditions: at 0.1 µM
# Casein kinase II subunit alpha (Homo sapiens), sequence (P68400 whole entry, looked up): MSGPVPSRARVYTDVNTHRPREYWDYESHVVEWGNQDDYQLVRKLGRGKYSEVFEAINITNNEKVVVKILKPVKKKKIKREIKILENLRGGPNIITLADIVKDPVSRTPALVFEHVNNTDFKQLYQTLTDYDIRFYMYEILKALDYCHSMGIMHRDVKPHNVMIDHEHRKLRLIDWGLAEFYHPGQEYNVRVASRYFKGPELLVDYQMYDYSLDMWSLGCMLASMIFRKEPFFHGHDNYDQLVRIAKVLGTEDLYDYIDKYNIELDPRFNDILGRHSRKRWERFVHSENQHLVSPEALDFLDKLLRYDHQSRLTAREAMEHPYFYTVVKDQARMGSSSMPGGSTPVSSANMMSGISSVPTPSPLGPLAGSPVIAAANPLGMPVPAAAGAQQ
# [5] = biological target: Casein kinase II subunit alpha (Homo sapiens) (UniProt P68400); conditions: at 1 µM
# [6] = biological target: T2, Inhibitor of nuclear factor kappa-B kinase subunit alpha (Homo sapiens) (UniProt O15111); conditions: at 0.1 µM
# T2 sequence (whole entry): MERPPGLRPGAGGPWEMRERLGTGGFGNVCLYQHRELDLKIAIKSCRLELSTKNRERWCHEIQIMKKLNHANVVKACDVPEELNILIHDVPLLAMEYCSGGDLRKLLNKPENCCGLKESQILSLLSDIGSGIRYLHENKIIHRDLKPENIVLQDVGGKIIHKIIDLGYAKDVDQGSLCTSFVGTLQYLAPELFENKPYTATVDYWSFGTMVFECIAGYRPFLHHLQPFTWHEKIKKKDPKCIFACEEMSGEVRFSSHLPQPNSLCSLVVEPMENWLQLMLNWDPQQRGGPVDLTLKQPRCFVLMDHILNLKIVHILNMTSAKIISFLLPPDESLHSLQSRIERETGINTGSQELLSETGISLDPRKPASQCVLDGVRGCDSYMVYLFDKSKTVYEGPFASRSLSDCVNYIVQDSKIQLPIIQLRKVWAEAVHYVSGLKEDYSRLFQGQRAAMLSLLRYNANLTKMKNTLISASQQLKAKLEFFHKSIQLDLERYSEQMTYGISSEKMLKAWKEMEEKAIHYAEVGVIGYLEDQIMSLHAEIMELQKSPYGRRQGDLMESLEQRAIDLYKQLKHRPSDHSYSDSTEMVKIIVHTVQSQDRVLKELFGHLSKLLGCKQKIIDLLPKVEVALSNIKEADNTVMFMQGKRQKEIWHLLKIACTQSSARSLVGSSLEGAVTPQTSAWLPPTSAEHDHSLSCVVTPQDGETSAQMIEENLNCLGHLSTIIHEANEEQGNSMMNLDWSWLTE
# [7] = biological target: T2, Inhibitor of nuclear factor kappa-B kinase subunit alpha (Homo sapiens); conditions: at 1 µM
# [8] = biological target: T3, Inhibitor of nuclear factor kappa-B kinase subunit beta (Homo sapiens) (UniProt O14920); conditions: at 0.1 µM
# T3 sequence (whole entry): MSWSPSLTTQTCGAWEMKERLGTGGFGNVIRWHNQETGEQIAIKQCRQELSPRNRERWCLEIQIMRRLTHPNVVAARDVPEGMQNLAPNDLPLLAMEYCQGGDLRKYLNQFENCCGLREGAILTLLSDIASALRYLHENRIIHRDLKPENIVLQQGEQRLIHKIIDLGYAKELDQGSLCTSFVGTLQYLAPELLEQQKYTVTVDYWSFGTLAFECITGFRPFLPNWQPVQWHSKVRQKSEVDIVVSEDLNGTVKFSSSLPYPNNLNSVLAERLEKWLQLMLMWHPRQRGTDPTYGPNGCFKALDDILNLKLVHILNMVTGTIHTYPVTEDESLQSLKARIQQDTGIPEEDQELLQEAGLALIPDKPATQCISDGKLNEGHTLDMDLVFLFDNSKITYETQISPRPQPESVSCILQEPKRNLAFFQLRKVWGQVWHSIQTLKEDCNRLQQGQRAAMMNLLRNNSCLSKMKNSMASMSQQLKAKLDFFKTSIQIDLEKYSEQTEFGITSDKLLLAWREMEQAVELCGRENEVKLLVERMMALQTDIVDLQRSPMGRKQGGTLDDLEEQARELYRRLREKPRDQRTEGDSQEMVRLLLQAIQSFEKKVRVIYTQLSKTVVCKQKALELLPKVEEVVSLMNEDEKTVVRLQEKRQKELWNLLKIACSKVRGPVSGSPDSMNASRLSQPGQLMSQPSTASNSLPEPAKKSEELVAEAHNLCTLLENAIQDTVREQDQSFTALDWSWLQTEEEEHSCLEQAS
# [9] = biological target: T3, Inhibitor of nuclear factor kappa-B kinase subunit beta (Homo sapiens); conditions: at 1 µM
# [10] = biological target: T4, Inhibitor of nuclear factor kappa-B kinase subunit epsilon (Homo sapiens) (UniProt Q14164); conditions: at 0.1 µM
# T4 sequence (whole entry): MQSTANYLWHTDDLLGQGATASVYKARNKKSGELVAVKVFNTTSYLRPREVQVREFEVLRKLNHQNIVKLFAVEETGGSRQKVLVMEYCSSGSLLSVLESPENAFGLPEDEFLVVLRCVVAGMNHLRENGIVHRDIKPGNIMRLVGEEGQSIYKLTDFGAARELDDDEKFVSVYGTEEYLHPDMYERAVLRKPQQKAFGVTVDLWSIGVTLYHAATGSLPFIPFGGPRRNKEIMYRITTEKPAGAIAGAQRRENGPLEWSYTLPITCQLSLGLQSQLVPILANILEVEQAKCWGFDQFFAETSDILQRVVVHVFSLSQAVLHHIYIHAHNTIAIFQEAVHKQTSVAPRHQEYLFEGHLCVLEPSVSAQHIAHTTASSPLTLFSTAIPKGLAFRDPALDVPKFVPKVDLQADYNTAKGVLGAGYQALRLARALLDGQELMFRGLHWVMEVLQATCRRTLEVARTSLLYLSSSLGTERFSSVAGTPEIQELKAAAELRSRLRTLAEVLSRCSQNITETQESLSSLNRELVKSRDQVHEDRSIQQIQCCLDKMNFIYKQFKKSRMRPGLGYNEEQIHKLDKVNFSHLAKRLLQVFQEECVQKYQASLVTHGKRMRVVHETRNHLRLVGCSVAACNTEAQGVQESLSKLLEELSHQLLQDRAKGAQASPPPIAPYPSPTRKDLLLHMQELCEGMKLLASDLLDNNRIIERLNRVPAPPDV
# [11] = biological target: T4, Inhibitor of nuclear factor kappa-B kinase subunit epsilon (Homo sapiens); conditions: at 1 µM
# [12] = biological target: T5, Serine/threonine-protein kinase Nek1 (Homo sapiens) (UniProt Q96PY6); conditions: at 0.1 µM
# T5 sequence (whole entry): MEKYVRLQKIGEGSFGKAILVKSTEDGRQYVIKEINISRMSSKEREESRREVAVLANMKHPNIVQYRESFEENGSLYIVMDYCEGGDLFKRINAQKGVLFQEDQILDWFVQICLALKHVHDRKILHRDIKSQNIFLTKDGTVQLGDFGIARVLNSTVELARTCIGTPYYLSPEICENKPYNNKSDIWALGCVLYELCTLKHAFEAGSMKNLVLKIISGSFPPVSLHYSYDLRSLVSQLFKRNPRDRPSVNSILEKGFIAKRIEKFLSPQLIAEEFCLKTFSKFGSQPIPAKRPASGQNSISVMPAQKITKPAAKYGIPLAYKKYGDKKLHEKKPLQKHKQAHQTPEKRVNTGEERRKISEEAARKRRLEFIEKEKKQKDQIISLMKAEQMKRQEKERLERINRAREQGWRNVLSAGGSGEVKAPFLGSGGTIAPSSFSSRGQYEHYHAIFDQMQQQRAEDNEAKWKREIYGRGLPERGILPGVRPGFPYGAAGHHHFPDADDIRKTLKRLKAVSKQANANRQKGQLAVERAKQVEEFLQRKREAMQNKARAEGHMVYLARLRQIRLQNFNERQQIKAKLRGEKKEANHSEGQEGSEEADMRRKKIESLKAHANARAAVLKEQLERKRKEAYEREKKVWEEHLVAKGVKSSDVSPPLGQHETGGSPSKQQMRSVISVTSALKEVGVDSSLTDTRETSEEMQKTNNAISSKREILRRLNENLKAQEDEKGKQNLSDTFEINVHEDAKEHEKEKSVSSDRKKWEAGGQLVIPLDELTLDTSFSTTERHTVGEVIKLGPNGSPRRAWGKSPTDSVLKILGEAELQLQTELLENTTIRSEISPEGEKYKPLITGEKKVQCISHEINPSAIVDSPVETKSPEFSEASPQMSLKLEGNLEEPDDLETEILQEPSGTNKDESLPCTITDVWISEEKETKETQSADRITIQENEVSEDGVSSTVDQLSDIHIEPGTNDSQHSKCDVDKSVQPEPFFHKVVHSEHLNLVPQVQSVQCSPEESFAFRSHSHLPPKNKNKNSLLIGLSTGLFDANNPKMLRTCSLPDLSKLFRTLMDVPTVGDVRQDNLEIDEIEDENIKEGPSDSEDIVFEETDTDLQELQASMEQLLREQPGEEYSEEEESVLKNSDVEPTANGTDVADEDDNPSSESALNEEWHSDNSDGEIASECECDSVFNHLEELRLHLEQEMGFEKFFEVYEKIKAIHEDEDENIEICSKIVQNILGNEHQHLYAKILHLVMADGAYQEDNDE
# [13] = biological target: T5, Serine/threonine-protein kinase Nek1 (Homo sapiens); conditions: at 1 µM
# [14] = biological target: T6, Serine/threonine-protein kinase Nek2 (Homo sapiens) (UniProt P51955); conditions: at 0.1 µM
# T6 sequence (whole entry): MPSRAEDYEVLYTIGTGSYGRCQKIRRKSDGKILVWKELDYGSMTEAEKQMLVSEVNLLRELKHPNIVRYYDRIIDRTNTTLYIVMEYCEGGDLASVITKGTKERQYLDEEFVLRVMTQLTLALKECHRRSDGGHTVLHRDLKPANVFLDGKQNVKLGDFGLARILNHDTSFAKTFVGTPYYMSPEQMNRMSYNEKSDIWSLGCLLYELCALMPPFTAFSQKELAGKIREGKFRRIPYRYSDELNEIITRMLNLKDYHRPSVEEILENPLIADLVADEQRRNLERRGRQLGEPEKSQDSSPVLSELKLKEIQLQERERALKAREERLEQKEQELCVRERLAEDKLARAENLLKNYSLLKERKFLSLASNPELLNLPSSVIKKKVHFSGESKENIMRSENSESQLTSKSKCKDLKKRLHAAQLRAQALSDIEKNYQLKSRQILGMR
# [15] = biological target: T6, Serine/threonine-protein kinase Nek2 (Homo sapiens); conditions: at 1 µM
# [16] = biological target: Serine/threonine-protein kinase Nek6 (Homo sapiens) (UniProt Q9HC98); conditions: at 0.1 µM
# Serine/threonine-protein kinase Nek6 (Homo sapiens), sequence (Q9HC98 whole entry): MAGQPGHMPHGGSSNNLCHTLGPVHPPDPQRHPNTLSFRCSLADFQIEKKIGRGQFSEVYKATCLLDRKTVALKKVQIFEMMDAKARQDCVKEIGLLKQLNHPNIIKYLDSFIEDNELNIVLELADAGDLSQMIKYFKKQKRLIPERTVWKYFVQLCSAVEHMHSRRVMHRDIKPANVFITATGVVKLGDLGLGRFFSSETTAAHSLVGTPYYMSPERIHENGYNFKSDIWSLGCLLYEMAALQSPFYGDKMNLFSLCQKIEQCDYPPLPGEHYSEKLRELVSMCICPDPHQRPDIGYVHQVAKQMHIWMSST
# [17] = biological target: Serine/threonine-protein kinase Nek6 (Homo sapiens) (UniProt Q9HC98); conditions: at 1 µM
# [18] = biological target: Serine/threonine-protein kinase Nek7 (Homo sapiens) (UniProt Q8TDX7); conditions: at 0.1 µM
# Serine/threonine-protein kinase Nek7 (Homo sapiens), sequence (Q8TDX7 whole entry, looked up): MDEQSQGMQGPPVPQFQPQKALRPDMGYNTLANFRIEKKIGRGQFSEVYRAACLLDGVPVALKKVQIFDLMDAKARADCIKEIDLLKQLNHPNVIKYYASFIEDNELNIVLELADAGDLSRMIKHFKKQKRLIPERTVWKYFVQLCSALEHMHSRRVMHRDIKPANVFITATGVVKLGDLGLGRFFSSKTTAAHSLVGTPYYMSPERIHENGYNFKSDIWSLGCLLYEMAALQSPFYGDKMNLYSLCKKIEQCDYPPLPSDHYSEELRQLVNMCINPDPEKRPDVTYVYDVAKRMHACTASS
# [19] = biological target: Serine/threonine-protein kinase Nek7 (Homo sapiens) (UniProt Q8TDX7); conditions: at 1 µM
# [20] = biological target: T7, Serine/threonine-protein kinase Nek9 (Homo sapiens) (UniProt Q8TD19); conditions: at 0.1 µM;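 further: reported value is the mean percent inhibition of NEK9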
# T7 sequence (whole entry): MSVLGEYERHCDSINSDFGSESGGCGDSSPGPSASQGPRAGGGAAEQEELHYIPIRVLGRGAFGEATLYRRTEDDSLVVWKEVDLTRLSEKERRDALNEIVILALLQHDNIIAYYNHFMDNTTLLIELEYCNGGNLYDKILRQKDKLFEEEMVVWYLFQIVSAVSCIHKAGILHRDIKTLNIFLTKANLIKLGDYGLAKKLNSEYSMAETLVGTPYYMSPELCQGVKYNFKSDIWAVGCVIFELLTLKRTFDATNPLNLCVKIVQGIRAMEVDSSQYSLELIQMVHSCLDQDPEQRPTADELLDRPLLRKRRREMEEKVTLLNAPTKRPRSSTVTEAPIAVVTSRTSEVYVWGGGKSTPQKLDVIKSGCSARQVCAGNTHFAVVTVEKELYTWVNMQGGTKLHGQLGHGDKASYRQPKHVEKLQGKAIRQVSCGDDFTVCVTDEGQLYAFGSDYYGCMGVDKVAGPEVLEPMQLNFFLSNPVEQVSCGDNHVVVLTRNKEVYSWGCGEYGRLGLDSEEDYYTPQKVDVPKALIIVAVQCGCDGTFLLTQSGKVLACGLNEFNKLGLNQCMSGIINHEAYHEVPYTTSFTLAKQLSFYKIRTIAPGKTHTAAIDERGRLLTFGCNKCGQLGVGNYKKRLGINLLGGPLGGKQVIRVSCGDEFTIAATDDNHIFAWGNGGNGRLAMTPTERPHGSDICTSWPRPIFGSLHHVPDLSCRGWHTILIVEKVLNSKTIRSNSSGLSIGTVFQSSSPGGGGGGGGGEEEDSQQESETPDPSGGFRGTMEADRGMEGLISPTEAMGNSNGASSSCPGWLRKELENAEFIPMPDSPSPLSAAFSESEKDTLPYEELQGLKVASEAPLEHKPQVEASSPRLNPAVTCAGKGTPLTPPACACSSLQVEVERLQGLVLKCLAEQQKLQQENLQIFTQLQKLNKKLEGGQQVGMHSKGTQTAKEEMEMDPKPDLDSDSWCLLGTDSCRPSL
# Sphingosine kinase 1 (Homo sapiens), sequence (Q9NYA1 whole entry): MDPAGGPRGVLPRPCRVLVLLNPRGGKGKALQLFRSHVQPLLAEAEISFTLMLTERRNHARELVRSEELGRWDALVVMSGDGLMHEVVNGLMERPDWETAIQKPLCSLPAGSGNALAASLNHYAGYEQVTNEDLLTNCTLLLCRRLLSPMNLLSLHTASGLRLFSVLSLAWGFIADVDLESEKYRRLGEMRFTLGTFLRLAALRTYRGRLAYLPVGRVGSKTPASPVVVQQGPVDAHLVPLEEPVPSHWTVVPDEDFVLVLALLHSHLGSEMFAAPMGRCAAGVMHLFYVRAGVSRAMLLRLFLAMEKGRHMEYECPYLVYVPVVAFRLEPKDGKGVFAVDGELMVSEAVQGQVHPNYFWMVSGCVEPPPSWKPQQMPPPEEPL
smiles,measurement,setting,value
CN(c1ccc(NC(=O)Nc2ccc(OC(F)(F)F)cc2)cc1)c1ccnc(Nc2cccc(S(N)(=O)=O)c2)n1,inhibition,[1],0.54%
same,inhibition,[2],-0.4%
same,inhibition,[3],1.23%
same,inhibition,[4],2.7%
same,inhibition,[5],1.68%
same,inhibition,[6],8.41%
same,inhibition,[7],3.54%
same,inhibition,[8],3.29%
same,inhibition,[9],2.85%
same,inhibition,[10],5.07%
same,inhibition,[11],7.75%
same,inhibition,[12],0.8%
same,inhibition,[13],2.63%
same,inhibition,[14],2.68%
same,inhibition,[15],3.03%
same,inhibition,[16],1.81%
same,inhibition,[17],0.14%
same,inhibition,[18],1.37%
same,inhibition,[19],-1.48%
same,inhibition,[20],2.65%
